Screening data (PubChem)
SNCA expr inhib: inhibitors of alpha-synuclein (SNCA) gene expression. HEK-293 SNCA-luciferase knock-in, luminescence, 24 h. Potency, µM (doses to about 57.2 µM), most hits filed as inhibitors. 0.17% of 140,000 active; further: nearly all actives have a fitted effect of over 45% in size
Luciferase inh: Photinus pyralis luciferase inhibition | P08659 | purified P. pyralis luciferase, luminescence, biochemical | Potency, µM (doses to about 115 µM), actives largely listed as inhibitors | 2.5% of 76,000 active; further: nearly all actives have a fitted effect of over 65% in size
Target sequence (P08659 whole entry, looked up): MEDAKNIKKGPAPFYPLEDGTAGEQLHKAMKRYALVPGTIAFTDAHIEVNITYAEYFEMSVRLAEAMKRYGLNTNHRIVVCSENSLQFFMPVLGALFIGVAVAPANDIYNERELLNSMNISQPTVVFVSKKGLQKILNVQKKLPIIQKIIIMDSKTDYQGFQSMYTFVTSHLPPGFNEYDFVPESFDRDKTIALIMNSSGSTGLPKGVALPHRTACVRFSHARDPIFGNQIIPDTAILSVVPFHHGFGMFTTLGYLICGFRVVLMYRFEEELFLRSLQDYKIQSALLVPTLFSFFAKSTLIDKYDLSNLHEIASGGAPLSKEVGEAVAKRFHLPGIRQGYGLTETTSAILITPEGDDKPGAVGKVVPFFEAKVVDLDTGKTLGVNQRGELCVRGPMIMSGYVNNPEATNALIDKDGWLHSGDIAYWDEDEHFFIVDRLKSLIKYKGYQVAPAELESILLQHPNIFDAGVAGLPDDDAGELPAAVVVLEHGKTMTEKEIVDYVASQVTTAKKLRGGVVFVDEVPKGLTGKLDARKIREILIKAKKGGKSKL
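FLuc 10nM, D-luciferin 10uM, ATP 10uM, Mg acetate 10mM, Tris acetate pH 7.5, Tween/BSA; cpd qHTS; enzyme added last; CCD luminescence.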
hNpr1 antagonist: blocks ANP-stimulated signaling of human Npr1 receptor; P16066; HEK293 hNpr1 GloSensor cGMP, ANP-stimulated luminescence; Potency, µM (top dose mostly 46.3 µM), usual class: inhibitors; 1.6% of 76,000 active; AID 1347048; calls by dose curve; further: nearly all actives have a fitted effect of over 60% in size
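HEK293 cells stably expressing human Npr1 and cGMP GloSensor pGS-40F, loaded 2 h with 2% GloSensor reagent, given compound 30 min at room temperature. Luminescence read before and 20 min after 0.1 nM hNppA.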
HEK293 viab: cell viability loss counter-screen; HEK-293-SNCA-luc viability, GF-AFC fluorescence, 24 h; Potency, µM (top dose mostly 57.1 µM), hits mostly cytotoxic; 0.12% of 150,000 active; AID 1671193; further: nearly all actives have a fitted effect of over 30% in size
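Cytotoxicity counterscreen: after 24 h compound treatment of genome-edited SNCA-luciferase HEK-293 cells, live-cell protease substrate GF-AFC read by fluorescence after 30 min; activity scaled between DMSO (0%) and medium-only (-100%), curves Hill-fitted.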
3T3 cytotox: cytotoxic compounds in NIH 3T3 cells. NIH 3T3 viability, CellTiter-Glo ATP luminescence, 48-72 h. Potency, µM (doses to about 96.7 µM), most hits filed as inhibitors. 4.3% of 94,000 active; further: nearly all actives have a fitted effect of over 55% in size
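ATP-dependent luminescence (CellTiter-Glo) served as the viability signal for NIH 3T3 cells treated with compound for 48 or 72 hr at 37 °C.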
HEK cytotox: HEK 293 cell cytotoxicity; HEK 293 viability, ATP luminescence (CellTiter-Glo), 48-72 h; Potency, µM (highest dose often 115 µM), actives largely listed as inhibitors; 6.6% of 94,000 active; AID 1345083; further: nearly all actives have a fitted effect of over 60% in size
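HEK 293 seeded at 250 cells/well receive compound via pintool. After 48 or 72 hr at 37 degree Celsius, 5% CO2 and 95% humidity, CellTiter-Glo is dispensed and luminescence read following 10 min at room temperature.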
Npr1 antag conf: confirmation of human Npr1 natriuretic peptide receptor antagonists; HEK293 hNpr1 cGMP GloSensor luminescence, ANP-stimulated; 76% of 1,400 active; shares compounds with hNpr1 antagonist; Potency, µM (series often up to 57.6 µM), most hits filed as inhibitors; AID 1347044; calls by dose curve; further: nearly all actives have a fitted effect of over 70% in size
NPR2 antag: antagonizes human Npr2, subtype selectivity check | shares compounds with hNpr1 antagonist | HEK293 hNpr2 GloSensor cGMP luminescence, CNP-stimulated | Potency, µM (series often up to 57.6 µM), most hits filed as inhibitors | 67% of 1,400 active | AID 1347046; calls by dose curve; further: nearly all actives have a fitted effect of over 70% in size
FLuc counter: FLuc enzyme inhibition, Npr1 counter-screen. shares compounds with hNpr1 antagonist. 0.7% of 1,400 active. purified FLuc enzyme, luminescence, Km substrate. Potency, µM (doses to about 57.6 µM), most hits filed as inhibitors
GloSensor ctrl: counter-screen for Npr1 antagonists: GloSensor control cell line; shares compounds with hNpr1 antagonist; HEK293 GloSensor cGMP, SNP-stimulated, luminescence; Potency, µM (top dose mostly 57.6 µM), most hits filed as inhibitors; 69% of 1,400 active; calls by dose curve; further: nearly all actives have a fitted effect of over 70% in size
Each line names hits and unclear results; the compound was inactive in the other large screens (follow-up assays come after a bar, where shown). Shown are actives, neighbours in structure and some others; about 7.4% of the full set was active somewhere. Unless noted, the call rests on the fitted dose curve; in most records, active means well fitted curve in the direction sought with a large enough effect; inconclusive means small, poorly fitted or top-dose-only effect, or another doubt; inactive means no such curve, though single readings can be large; an effect the other way counts as inactive or inconclusive.

Cc1cc(C)n(CC(=O)N2CCN3CCS(=O)(=O)N(C4CC4)C(=O)C3C2)n1 (stereo not given)	none (no result: Luciferase inh, hNpr1 antagonist)
COc1ccc(CNC(=O)C2CCCN2C(=O)c2cccc(-c3cccnc3)c2)cc1 (stereo not given)	3T3 cytotox inconclusive (no result: SNCA expr inhib, Luciferase inh, hNpr1 antagonist, HEK293 viab)
COc1ccc(NC(=O)c2ccc3c(c2)NC(C)(COc2ccc4[nH]ccc4c2)CO3)cn1 (stereo not given)	3T3 cytotox inconclusive, HEK cytotox inconclusive
COc1ccc(-c2cnc3[nH]cc(CC(=O)Nc4cccc(N(C)C)c4)c3c2)cc1	hNpr1 antagonist inconclusive, 3T3 cytotox inconclusive, HEK cytotox inconclusive | Npr1 antag conf inconclusive | NPR2 antag inconclusive | FLuc counter inactive | GloSensor ctrl inactive
COc1cccc(N2C(=O)NC(=NC3CCCCC3)C23CCCN([S+](=O)([O-])c2cccc(C(F)(F)F)c2)C3)c1 (stereo not given)	3T3 cytotox inconclusive, HEK cytotox inconclusive (no result: Luciferase inh, hNpr1 antagonist)
Cc1cc(C)c(S(=O)(=O)N2CC(c3nc(-c4ccncc4)no3)C2)c(C)c1	hNpr1 antagonist 14.1µM, 3T3 cytotox inconclusive, HEK cytotox 44.7µM | Npr1 antag conf 24.3µM | NPR2 antag 21.7µM | FLuc counter inactive | GloSensor ctrl 21.7µM
CC(C)c1nc(-c2ccc(OC3CCN(C(=O)c4cc(F)ccc4F)C3)cc2)no1 (stereo not given)	hNpr1 antagonist 11.2µM, 3T3 cytotox inconclusive, HEK cytotox 20µM | Npr1 antag conf 10.9µM | NPR2 antag 13.7µM | FLuc counter inactive | GloSensor ctrl 10.9µM
CCOc1ccc(C(=O)NC2CCN(c3cnn(CC)c(=O)c3)CC2)cc1	3T3 cytotox 28.2µM | Npr1 antag conf inactive | NPR2 antag inactive | FLuc counter inactive | GloSensor ctrl inconclusive
O=C(Cc1c[nH]c2ncc(-c3ccccc3)cc12)N1CCCC1	hNpr1 antagonist inconclusive, 3T3 cytotox inconclusive, HEK cytotox inconclusive | Npr1 antag conf 28µM | NPR2 antag inconclusive | FLuc counter inconclusive | GloSensor ctrl inconclusive
Cc1ccc(C2=NC3(CCN(C(=O)Cc4ccccc4Cl)CC3)ON2)cc1	3T3 cytotox inconclusive, HEK cytotox inconclusive
COc1ccc(Nc2ccnc(N3CCC(C(=O)NCc4cccs4)CC3)n2)cc1	3T3 cytotox inconclusive, HEK cytotox inconclusive (no result: Luciferase inh, hNpr1 antagonist)
CCN1CCN(C(=O)c2ccc3nc(-c4ccncc4)oc3c2)CC1	none (no result: Luciferase inh, hNpr1 antagonist)
Cc1ccccc1-c1cnc2[nH]cc(CC(=O)Nc3cccnc3)c2c1	hNpr1 antagonist 16µM, HEK293 viab inconclusive, 3T3 cytotox inconclusive, HEK cytotox inconclusive | Npr1 antag conf 25µM | NPR2 antag 31µM | FLuc counter inactive | GloSensor ctrl 22µM
O=C1N(C2CCN(Cc3ccc(C(F)(F)F)cc3)CC2)Cc2cccn21	HEK cytotox inconclusive (no result: Luciferase inh, hNpr1 antagonist) | Npr1 antag conf 15µM | NPR2 antag 17µM | FLuc counter inactive | GloSensor ctrl 12µM
CC(C)c1ccc(CN2CCc3ncc(C(=O)NCc4ccccc4)n3CC2)cc1	SNCA expr inhib inconclusive, hNpr1 antagonist 28.2µM, 3T3 cytotox inconclusive, HEK cytotox 28.2µM | Npr1 antag conf 25µM | NPR2 antag 31.4µM | FLuc counter inactive | GloSensor ctrl 22.2µM
CCOc1ccccc1C(=O)N1CCc2[nH]nc(C(=O)NCCCc3ccccc3)c2C1	hNpr1 antagonist inconclusive, 3T3 cytotox inconclusive, HEK cytotox 22.4µM | Npr1 antag conf 24.3µM | NPR2 antag inconclusive | FLuc counter inactive | GloSensor ctrl 19.3µM
CCn1cc(S(=O)(=O)N2CCC(Oc3ccc(-c4noc(C5CC5)n4)cc3)C2)cn1 (stereo not given)	HEK293 viab inconclusive, 3T3 cytotox inconclusive, HEK cytotox inconclusive (no result: Luciferase inh, hNpr1 antagonist)
Cc1ncnc(N2CCC(CO)(Cc3ccccc3C(F)(F)F)CC2)c1C	hNpr1 antagonist 11.2µM, HEK293 viab inconclusive, 3T3 cytotox inconclusive, HEK cytotox 39.8µM | Npr1 antag conf 24.3µM | NPR2 antag 24.3µM | FLuc counter inactive | GloSensor ctrl 19.3µM
Cn1ccc2c(C(=O)NCc3cccnc3)nc(Nc3ccccc3)cc21	SNCA expr inhib inconclusive, hNpr1 antagonist inconclusive, 3T3 cytotox inconclusive, HEK cytotox 63.1µM | Npr1 antag conf 35.3µM | NPR2 antag 35.3µM | FLuc counter inactive | GloSensor ctrl 31.4µM
CC(C)c1ccc(N2C(=O)[C@@H]3C[C@@H](NC(=O)C4CCN(c5nccc(C(F)(F)F)n5)CC4)CCN3C2=O)cc1	hNpr1 antagonist inconclusive, 3T3 cytotox inconclusive, HEK cytotox inconclusive | Npr1 antag conf inconclusive | NPR2 antag inconclusive | FLuc counter inactive | GloSensor ctrl inconclusive
N#Cc1cccnc1N1CCC(CO)(Cc2ccccc2C(F)(F)F)CC1	hNpr1 antagonist inconclusive, 3T3 cytotox inconclusive, HEK cytotox inconclusive | Npr1 antag conf 21.7µM | NPR2 antag 17.2µM | FLuc counter inactive | GloSensor ctrl inactive
O=C(Nc1cc(C2CC2)nn1-c1ccccc1)c1ccccc1F	3T3 cytotox inconclusive, HEK cytotox inconclusive (no result: Luciferase inh, hNpr1 antagonist)
COc1ccc2ccc(OCc3nc(C(=O)N4CCNC(=O)C4C)co3)cc2c1 (stereo not given)	SNCA expr inhib inconclusive, hNpr1 antagonist 11.2µM, 3T3 cytotox inconclusive, HEK cytotox inconclusive | Npr1 antag conf 24.3µM | NPR2 antag 21.7µM | FLuc counter inactive | GloSensor ctrl 21.7µM
Oc1ccc(-c2nc(C3CC3)nc3c2CCN(Cc2cccc4ccccc24)CC3)cc1	3T3 cytotox inconclusive, HEK cytotox 18µM | Npr1 antag conf inactive | NPR2 antag inconclusive | FLuc counter inactive | GloSensor ctrl inactive
O=C(COc1ccccc1)N1CCCCCC1c1nc(-c2ccncc2)no1 (stereo not given)	HEK cytotox inconclusive (no result: Luciferase inh, hNpr1 antagonist)
Cc1ccc(C(=O)N2CCN(Cc3ccc(=O)n(C)c3)CC2)cc1F	none
Cc1cn2nnc(C(=O)NCc3ccc(C(C)C)cc3)c2c(=O)[nH]1	hNpr1 antagonist inconclusive, 3T3 cytotox inconclusive, HEK cytotox inconclusive | Npr1 antag conf 27.3µM | NPR2 antag inconclusive | FLuc counter inactive | GloSensor ctrl 24.3µM
O=C(Cc1c[nH]c2ncc(-c3ccc(Oc4ccccc4)cc3)cc12)N1CCOCC1	SNCA expr inhib 25µM, hNpr1 antagonist 10µM, HEK293 viab inconclusive, 3T3 cytotox inconclusive, HEK cytotox 56µM | Npr1 antag conf 13µM | NPR2 antag 18µM | FLuc counter inconclusive | GloSensor ctrl 11µM
